# Measured values: PubChem BioAssay (EPA / NIEHS)
# Inconclusive results are not listed. Where a structure was tested more than once in an assay, its records may differ in their call. The source made the active and inactive calls. The calls were made as follows: active = hit-call score of the fitted dose curve at least 0.9, where 1 is the maximum; inconclusive = response in the unintended direction; inactive = score below 0.9.
# What was measured:
# [1] = molecular target: rat Thyrotropin Releasing Hormone Receptor (TRH), Trhr (gene 25570) (UniProt Q01717); test: NVS_GPCR_rTRH: NovaScreen (NVS) G Protein-Coupled Receptor Assay for rat Thyrotropin Releasing Hormone Receptor (TRH) (AID 2283329);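 also: hit means lower bound tracer signal versus DMSO baseline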
# Method in brief: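 Rat forebrain membranes; radioligand displacement at TRH receptor by filter-based scintillation counting, read 4 h after dosing. Duplicate single-point screen at 25 uM, actives rerun in concentration series; loss of signal relative to DMSO.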
# [2] = molecular target: Estrogen receptor (Homo sapiens) (UniProt P03372); test: NVS_NR_hER: NovaScreen (NVS) Nuclear Receptor Binding Assay for human Estrogen Receptor (ER) (AID 2283348)
# Method in brief: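 MCF7-derived receptor extract, radiolabelled ligand, competitive displacement. Read: scintillation counts at 18 h. DMSO = negative control/baseline. Primary 25 uM duplicate; follow-up concentration–response.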
# [3] = molecular target: Estrogen receptor (Homo sapiens) (UniProt P03372); test: OT_ER_ERaERa_1440: Odyssey Thera (OT) 24-hour HEK293T Protein-Complementation Assay for Estrogen Receptor-alpha/-alpha Homodimer (AID 2283349);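 also: hits raise fluorescence above DMSO for agonists and antagonists alike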
# Method in brief: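 Cells (HEK293T) carrying the fragment-tagged ERα LBD (aa 310-547) pair are treated with chemical for 24 hours. Nuclear and/or cytoplasmic fluorescence is then quantified on a laser scanning cytometer. Activity is scored as signal gain against DMSO.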
# [4] = molecular target: Estrogen receptor (Homo sapiens) (UniProt P03372); test: OT_ER_ERaERa_0480: Odyssey Thera (OT) 8-hour HEK293T Protein-Complementation Assay for Estrogen Receptor-alpha/-alpha Homodimer (AID 2283351);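 also: rise in fluorescence from reassembled reporter fragments on ERα LBD homodimer in nucleus or whole cell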
# Method in brief: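 Read-out: fluorescence intensity rise relative to DMSO, nuclear for agonists, nuclear plus cytoplasmic for antagonists. Construct is the ERα LBD (aa 310-547) homodimer fragment-complementation pair, stably expressed in HEK293T; exposure 8 h.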
# [5] = molecular target: bovine Estrogen Receptor (ER), ESR1 (gene 407238) (UniProt P49884); test: NVS_NR_bER: NovaScreen (NVS) Nuclear Receptor Binding Assay for bovine Estrogen Receptor (ER) (AID 2283345);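 also: actives lower the bound radioligand count which means they displace the ER ligand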
# Method in brief: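 Cell-free radioligand binding with bovine uterine membrane extracts, read 18 hours after dosing by scintillation counting. Loss of signal versus DMSO baseline indicates displacement. Primary screen run in duplicate at 25 uM, actives followed in concentration series.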
# [6] = molecular target: Sodium channel protein type 1 subunit alpha (Rattus norvegicus) (UniProt P04774); test: NVS_IC_rNaCh_site2: NovaScreen (NVS) Ion Channel Assay for rat Sodium Channel, Site 2 (NaCh) (AID 2283322);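 also: hit means loss of radioligand binding signal relative to DMSO so AC50 marks displacement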
# Method in brief: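 Initial duplicate single-point testing at 25 uM, followed by concentration-response runs for actives. Binding of radioligand to rat forebrain membranes quantified after 1 h via filter-based radiodetection.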
# [7] = molecular target: human Peripheral-type Benzodiazepine Receptor (PBR), TSPO (gene 706) (UniProt P30536); test: NVS_MP_hPBR: NovaScreen (NVS) Membrane Protein Assay for human Peripheral-type Benzodiazepine Receptor (PBR) (AID 2283331);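 also: hits reduce radioligand binding relative to DMSO baseline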
# Method in brief: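 Cell-free radioligand displacement, human colonic membranes, 1 h exposure. Filter radiodetection read-out. Single-concentration duplicates (25 uM), then concentration-response for actives; DMSO negative control.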
# [8] = molecular target: rat Peripheral-type Benzodiazepine Receptor (PBR), Tspo (gene 24230) (UniProt P16257); test: NVS_MP_rPBR: NovaScreen (NVS) Membrane Protein Assay for rat Peripheral-type Benzodiazepine Receptor (PBR) (AID 2283335)
# Method in brief: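 Single-concentration duplicate screening at 25 uM preceded concentration-series retesting of actives. Binding of a specific radioligand to rat kidney membrane PBR was read by filtration radiodetection after 1 h, with plate-wise positive and negative controls.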
# Estrogen receptor (Homo sapiens), sequence (P03372 whole entry, looked up, the tested form may be a part): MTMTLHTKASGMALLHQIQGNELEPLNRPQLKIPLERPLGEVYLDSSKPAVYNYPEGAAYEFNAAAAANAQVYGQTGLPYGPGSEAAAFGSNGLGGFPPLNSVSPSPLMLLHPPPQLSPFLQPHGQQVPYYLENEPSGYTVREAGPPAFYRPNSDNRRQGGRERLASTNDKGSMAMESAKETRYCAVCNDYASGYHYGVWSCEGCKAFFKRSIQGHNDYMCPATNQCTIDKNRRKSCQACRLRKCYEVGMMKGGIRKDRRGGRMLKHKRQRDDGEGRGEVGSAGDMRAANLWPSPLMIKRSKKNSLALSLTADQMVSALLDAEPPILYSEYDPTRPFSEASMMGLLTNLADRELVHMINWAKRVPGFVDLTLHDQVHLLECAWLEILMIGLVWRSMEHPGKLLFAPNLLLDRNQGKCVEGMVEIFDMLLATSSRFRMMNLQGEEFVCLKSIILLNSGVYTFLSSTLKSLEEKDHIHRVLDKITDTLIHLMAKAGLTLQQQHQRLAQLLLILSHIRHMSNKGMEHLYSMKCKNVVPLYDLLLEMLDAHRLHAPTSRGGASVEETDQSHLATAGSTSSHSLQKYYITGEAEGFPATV
# rat Thyrotropin Releasing Hormone Receptor (TRH), Trhr (gene 25570), sequence (Q01717 whole entry, looked up): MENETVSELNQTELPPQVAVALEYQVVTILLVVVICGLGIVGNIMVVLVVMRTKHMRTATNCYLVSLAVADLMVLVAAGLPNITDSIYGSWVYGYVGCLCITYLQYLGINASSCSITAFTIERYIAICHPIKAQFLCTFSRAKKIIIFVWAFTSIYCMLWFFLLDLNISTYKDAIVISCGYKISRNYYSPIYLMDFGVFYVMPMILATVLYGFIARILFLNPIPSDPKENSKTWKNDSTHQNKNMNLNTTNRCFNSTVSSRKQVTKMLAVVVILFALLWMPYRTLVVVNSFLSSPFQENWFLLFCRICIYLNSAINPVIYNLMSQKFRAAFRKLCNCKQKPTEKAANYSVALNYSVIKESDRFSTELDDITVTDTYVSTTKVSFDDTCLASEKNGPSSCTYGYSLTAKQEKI
# bovine Estrogen Receptor (ER), ESR1 (gene 407238), sequence (P49884 whole entry, looked up): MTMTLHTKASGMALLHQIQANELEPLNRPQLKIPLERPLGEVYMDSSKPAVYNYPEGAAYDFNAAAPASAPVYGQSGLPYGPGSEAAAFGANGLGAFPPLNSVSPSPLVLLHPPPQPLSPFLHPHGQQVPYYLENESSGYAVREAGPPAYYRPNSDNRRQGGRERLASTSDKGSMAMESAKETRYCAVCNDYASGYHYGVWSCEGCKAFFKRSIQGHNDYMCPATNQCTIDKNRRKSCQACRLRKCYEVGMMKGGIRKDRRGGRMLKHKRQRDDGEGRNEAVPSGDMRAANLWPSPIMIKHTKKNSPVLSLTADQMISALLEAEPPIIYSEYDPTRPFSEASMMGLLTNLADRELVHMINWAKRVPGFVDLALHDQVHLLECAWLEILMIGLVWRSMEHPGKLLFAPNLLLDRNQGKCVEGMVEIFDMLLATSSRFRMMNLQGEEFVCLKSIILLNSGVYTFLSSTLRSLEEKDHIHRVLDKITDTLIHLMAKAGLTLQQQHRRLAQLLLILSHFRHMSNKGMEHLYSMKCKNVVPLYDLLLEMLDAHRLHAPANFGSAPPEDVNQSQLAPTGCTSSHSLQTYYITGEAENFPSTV
# human Peripheral-type Benzodiazepine Receptor (PBR), TSPO (gene 706), sequence (P30536 whole entry, looked up): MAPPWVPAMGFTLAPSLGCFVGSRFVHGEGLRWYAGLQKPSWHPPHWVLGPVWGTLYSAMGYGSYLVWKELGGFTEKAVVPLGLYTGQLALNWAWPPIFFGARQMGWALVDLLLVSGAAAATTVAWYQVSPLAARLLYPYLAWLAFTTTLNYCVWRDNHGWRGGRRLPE
# rat Peripheral-type Benzodiazepine Receptor (PBR), Tspo (gene 24230), sequence (P16257 whole entry, looked up): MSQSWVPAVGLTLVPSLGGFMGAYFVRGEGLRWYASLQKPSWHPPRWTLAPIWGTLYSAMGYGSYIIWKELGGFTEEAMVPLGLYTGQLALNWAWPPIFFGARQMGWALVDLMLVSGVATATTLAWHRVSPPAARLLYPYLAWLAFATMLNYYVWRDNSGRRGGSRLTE
smiles,measurement,setting,value
CC(C)C1=CC2=CC[C@@H]3[C@](C)(CCC[C@@]3(C)C(=O)O)[C@H]2CC1,outcome,[1],inactive
same,outcome,[2],inactive
same,AC50,[3],12 µM (active)
same,outcome,[4],inactive
NC(=O)N=NC(N)=O,outcome,[1],inactive
same,outcome,[3],inactive
same,outcome,[4],inactive
Cc1cc(C)c(C)cc1C,outcome,[1],inactive
same,outcome,[3],inactive
same,outcome,[4],inactive
CCCCCCCC/C=C\CCCCCCCC(=O)OCCO,outcome,[1],inactive
same,outcome,[3],inactive
same,outcome,[4],inactive
CC(=O)c1ccc2c(c1)CCCC2,AC50,[5],5.86 µM (active)
COC(=O)c1c(C)cc(O)c(C)c1O,outcome,[1],inactive
same,outcome,[3],inactive
same,outcome,[4],inactive
CC(C)(C)c1ccc(N)cc1,outcome,[1],inactive
same,outcome,[3],inactive
same,outcome,[4],inactive
CCCCCCCCCCOS(=O)(=O)O,outcome,[1],inactive
same,outcome,[3],inactive
same,outcome,[4],inactive
CCOC(=O)[C@H](C)O,outcome,[6],inactive
NC(=O)c1ccccc1O,outcome,[1],inactive
same,outcome,[3],inactive
same,outcome,[4],inactive
CCCCCc1ccc(Cl)cc1,outcome,[1],inactive
same,outcome,[3],inactive
same,outcome,[4],inactive
CN(C)c1ccc(C(=N)c2ccc(N(C)C)cc2)cc1,outcome,[1],inactive
same,AC50,[7],2.62 µM (active)
same,AC50,[8],11.6 µM (active)
same,outcome,[2],inactive
same,AC50,[3],33.4 µM (active)
same,AC50,[4],59.1 µM (active)
CCN(CCC#N)c1ccc(N=Nc2c(Cl)cc([N+](=O)[O-])cc2Cl)cc1,outcome,[1],inactive
same,outcome,[3],inactive
same,outcome,[4],inactive
Cc1ccc(C(C)c2ccc(C)c(C)c2)cc1C,outcome,[1],inactive
same,AC50,[3],84.6 µM (active)
same,AC50,[4],70.3 µM (active)
c1c[nH]cn1,outcome,[1],inactive
same,outcome,[3],inactive
same,outcome,[4],inactive
O=c1cc(-c2ccccc2)oc2ccccc12,AC50,[7],12.6 µM (active)
same,AC50,[8],3.68 µM (active)
same,outcome,[5],inactive
same,outcome,[2],inactive
same,outcome,[3],inactive
same,outcome,[4],inactive
Oc1ccc(Cl)cc1Cc1cc(Cl)ccc1O,outcome,[5],inactive
same,AC50,[2],25 µM (active)
same,AC50,[3],11.9 µM (active)
same,outcome,[4],inactive
CCC(C)OC(=O)c1ccc(O)cc1 (centres undefined),AC50,[5],9.45 µM (active)
same,AC50,[2],0.603 µM (active)
COc1ccc(C(Cl)=C(c2ccc(OC)cc2)c2ccc(OC)cc2)cc1,outcome,[5],inactive
same,AC50,[2],7.49 µM (active)
CCOC(=O)c1ccccc1C(=C1C=C(Br)C(=O)C(Br)=C1)c1cc(Br)c(O)c(Br)c1,outcome,[5],inactive
Cc1cccc(N(C)C(=S)Oc2ccc3ccccc3c2)c1,outcome,[5],inactive
same,outcome,[2],inactive
NC(CO)(CO)CO,outcome,[5],inactive
same,outcome,[2],inactive
same,outcome,[3],inactive
same,outcome,[4],inactive
O=C(OCC1CCC2OC2C1)C1CCC2OC2C1 (centres undefined),outcome,[5],inactive
same,outcome,[3],inactive
same,AC50,[4],12.1 µM (active)
CC1=Nc2ccc3ccccc3c2C1(C)C,outcome,[5],inactive
[Cl][In]([Cl])[Cl],outcome,[5],inactive
same,AC50,[2],25 µM (active)
same,outcome,[2],inactive
CC(=O)[C@H]1[C@H](C#N)C[C@H]2[C@@H]3CC=C4C[C@@H](O)CC[C@]4(C)[C@H]3CC[C@@]21C,outcome,[5],inactive
same,outcome,[2],inactive
same,outcome,[3],inactive
same,outcome,[4],inactive
O=C1CCCCCN1SSN1CCCCCC1=O,outcome,[5],inactive
OC1CCCC1,outcome,[5],inactive
same,outcome,[2],inactive
same,outcome,[3],inactive
same,outcome,[4],inactive
Cc1cc(O)c(Cl)c(C)c1Cl,outcome,[5],inactive
O=S1(=O)OC(c2ccc(O)cc2)(c2ccc(O)cc2)c2ccccc21,outcome,[5],inactive
same,AC50,[2],13.2 µM (active)
same,outcome,[3],inactive
same,outcome,[4],inactive
COc1cc(NC(=O)CC(C)=O)c(OC)cc1Cl,outcome,[2],inactive
COC(=O)C1=C(C)NC(C)=C(C(=O)OCC(C)C)C1c1ccccc1[N+](=O)[O-] (centres undefined),outcome,[2],inactive
OC1CCCCCCCCCCC1,outcome,[5],inactive
same,outcome,[3],inactive
same,outcome,[4],inactive
O=C1Nc2ccccc2C1(c1ccc(O)cc1)c1ccc(O)cc1,outcome,[5],inactive
same,outcome,[2],inactive
CN(C)c1ccc(N=Nc2ccccc2C(=O)O)cc1,outcome,[5],inactive
same,outcome,[3],inactive
same,outcome,[4],inactive
Nc1ccc(Oc2ccc(N)c(N)c2)cc1,outcome,[5],inactive
same,outcome,[2],inactive
Nc1ccc2cc3ccccc3cc2c1,outcome,[2],inactive
CCC(Cc1ccccc1)(C(=O)c1ccc(N2CCOCC2)cc1)N(C)C (centres undefined),outcome,[2],inactive
[Cl][Bi]([Cl])([c]1ccccc1)([c]1ccccc1)[c]1ccccc1,outcome,[5],inactive
same,outcome,[2],inactive
C=CC(=O)OCCOC(=O)C=C,outcome,[5],inactive
same,outcome,[2],inactive
O=C(c1ccc(O)cc1)c1ccc(O)cc1O,AC50,[5],2.12 µM (active)
same,AC50,[2],0.481 µM (active)
CCOC(=O)N1CCC(=C2c3ccc(Cl)cc3CCc3cccnc32)CC1,outcome,[5],inactive
same,AC50,[2],0.0259 µM (active)
Cc1cccc(N)n1,outcome,[5],inactive
same,outcome,[2],inactive
CC(C)c1ccc2c(c1)CC[C@H]1[C@](C)(CN)CCC[C@]21C,outcome,[2],inactive
CCC(=O)Oc1ccc(/C(CC)=C(\CC)c2ccc(OC(=O)CC)cc2)cc1,AC50,[5],0.00521 µM (active)
same,AC50,[2],0.00229 µM (active)
COc1ccc(-c2coc3cc(O)ccc3c2=O)cc1,outcome,[5],inactive
same,AC50,[2],7.09 µM (active)
O=C(c1ccccc1)c1ccc(O)c(O)c1O,outcome,[5],inactive
same,outcome,[2],inactive
CC(C)(C)c1ccc(OC(=O)c2ccccc2O)cc1,AC50,[3],14.5 µM (active)
same,outcome,[4],inactive
CCCCCCCCO[C@@H]1O[C@H](CO)[C@@H](O)[C@H](O)[C@H]1O,outcome,[3],inactive
same,outcome,[4],inactive
O=C(O)c1ccccc1Nc1cccc(C(F)(F)F)c1,outcome,[2],inactive
CCCCCCC1(C)CCC(=O)O1 (centres undefined),outcome,[3],inactive
same,outcome,[4],inactive
O=C(C=Cc1ccccc1)OCc1ccccc1,outcome,[3],inactive
same,outcome,[4],inactive
CC1=CC[C@H]2C[C@@H]1C2(C)C,outcome,[3],inactive
same,outcome,[4],inactive
